This is a sample that favours compounds with a hit; in the whole collection about 12% have one here.
Pf growth 96h – inhibits malaria parasite growth, 96 h; actives 6.9% (n = 320,000); Potency, µM (top dose mostly 28.7 µM), for the others: top-dose activity change, negative = inhibition, hits mostly inhibitors; AID 504834; P. falciparum luciferase reporter growth, 96 h; note: % is set by controls: 0 for no effect and ±100 for the full control effect
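P. falciparum expressing integrated firefly luciferase, in erythrocytes at 2% hematocrit, 0.05% parasitemia, incubated with compounds 96 h at 37 C, 5% CO2. Growth inhibition read as loss of luminescence; two-generation exposure targets delayed-death apicoplast inhibitors.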
NS1 inh – blocks influenza NS1 protein function; AID 2326; Potency, µM (titrated, usually from 46.1 µM), inactives show at the top dose activity, positive = more growth; actives 0.4% (n = 270,000); calls by dose curve; note: actives are rising curves; nearly all actives have a fitted effect of over 50% in size
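S. cerevisiae expressing influenza A NS1, grown in glucose, washed, then diluted 1:100 into pH 6.0 -URA galactose medium with 23 nl compound. Growth recovery read as OD600; NS1-free strain serves as control.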
SARS PLpro yeast – blocks SARS-CoV papain-like protease in a yeast assay. S. cerevisiae expressing SARS-CoV PLpro, growth rescue. Potency, µM (titrated, usually from 32.9 µM), for inactives: top-dose activity, positive = growth rescue, hits mostly activators. actives 0.19% (n = 330,000). AID 485353; calls by dose curve; note: 0% is about no effect; nearly all actives have a fitted effect of over 55% in size
AMA1-RON2 inh – AMA1-RON2 (P. falciparum) interaction inhibition | AID 720542 | Potency, µM (highest dose often 58.2 µM), without a hit: at the top dose activity change, negative = inhibition, most hits filed as inhibitors | actives 0.2% (n = 360,000) | AlphaScreen AMA1-biotinylated RON2 peptide binding;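 note: 0% = vehicle wells and -100% = peptide control; nearly all actives have a fitted effect of over 45% in size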
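AMA1 (3D7) with his tag at 25 nM final met compounds first, then biotinylated RON2 peptide at 25 nM; detection used donor plus acceptor beads, 10 µg/mL apiece, read by AlphaScreen after 30 min at room temperature.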
HCV inhibitor – HCV inhibition. actives 3.4% (n = 340,000). Huh7.5.1 HCVcc-Cre infection, luciferase reporter, 44 h. Potency, µM (series often up to 41.8 µM), inactives show at the highest dose activity change, negative = inhibition, hits mostly inhibitors; note: % is set by controls: 0 for no effect and ±100 for the full control effect
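Compounds are dispensed onto cells plated 4 h earlier at 1,000 per well, with HCVcc-Cre virus (about 0.5 moi) added next. Following 44 h of culture, luminescent signal is measured for 15 sec after 15 min with substrate at room temperature.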
Pf growth 48h – P. falciparum growth inhibition at 48 hours (one generation). P. falciparum luciferase growth in erythrocytes, 48 h. actives 5.9% (n = 310,000). Potency, µM (top dose mostly 28.7 µM), for the others: top-dose activity change, negative = inhibition, actives largely listed as inhibitors; note: % is set by controls: 0 for no effect and ±100 for the full control effect
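Luciferase-expressing P. falciparum in infected erythrocytes (2% hematocrit, 0.1% parasitemia final) in RPMI 1640/0.5% Albumax were exposed to compound for 48 hours at 37 C, 5% CO2; growth read as luminescence.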
An asterisk follows results filed as active; ? = inconclusive; nt = no result given; ! = repeats disagree; [ ] = dose if it differs, or a comment. Unless noted, calls come from the whole dose curve; as a rule, active = well fitted curve in the direction sought with a large enough effect; inconclusive = small, poorly fitted or top-dose-only effect, or another doubt; inactive = no such curve, though single readings can be large; an effect the other way counts as inactive or inconclusive. Potency is the fitted concentration of half-maximal effect.

SMILES	Pf growth 96h	NS1 inh	SARS PLpro yeast	AMA1-RON2 inh	HCV inhibitor	Pf growth 48h
C[C@H](C(=O)c1ccncc1)c1ccccn1	nt	3%	nt	nt	nt	nt
O=C(NCCOc1ccccc1Cl)C(=O)NCCOc1ccccc1Cl	2.9µM*	nt	0%	-3%	-2%	-3%[5.75 µM]
COCCN1C(=O)COc2ccccc2C1C(=O)Nc1c(C)cccc1C (centres undefined)	nt	nt	nt	-8%	nt	nt
O=C(Nc1cccc(S(=O)(=O)N2CCCCC2)c1)c1c2c(nc3ccccc13)CCN(Cc1ccccc1)C2	2.6µM*	15%	-2%	-12%	?	2.9µM*
O=C(c1ccc(-c2ccc([N+](=O)[O-])cc2)o1)N1CCCC(C(F)(F)F)C1 (centres undefined)	4%	nt	8%	0%	?	9.3µM*
CSc1nnc(C(C)(C)C)c(=O)n1/N=C/c1ccccc1	24%	-6%	1%	18%	-8%	?
CCOC(=O)N1CCN(C(=O)C2CCN(S(=O)(=O)CC)CC2)CC1	1.7µM*	3%	-1%	3%	8%	2%
CCOC(=O)c1ccc(NC(=O)NNS(=O)(=O)c2cc(OC)ccc2OC)cc1	5.2µM*	8%	0%	20%	-3%	41%
COC(=O)C(Cc1ccccc1)NCC(=O)Nc1cccc(Cl)c1C (centres undefined)	-5%	-17%	1%	22%	1%	-1%
O=C(COC(=O)c1c2c(nc3ccccc13)CCCCC2)c1ccc(Cl)s1	?	4%	-55%	-31%	10µM*	-26%
CCOC(=O)C1(c2ccccc2)CCN(CCC(=O)Nc2ccc(OC)cc2)CC1	nt	nt	nt	5%	nt	nt
COc1cccc(-c2nc(NCc3ccccc3)c3ccccc3n2)c1O	?	4%	-1%	-5%	?	15µM*
O[C@@H](c1cc([C@@]23C[C@H]4CC[C@@H]2C[C@H](C4)C3)nc2c(Cl)cc(Cl)cc12)C1CCCCN1 (some centres undefined)	nt	-3%	nt	nt	nt	nt
FC(F)(F)c1nnc2c(Sc3ccccn3)nc3ccccc3n12	3%	-12%	0%	3%	?	9.3µM*
Cc1cc([N+](=O)[O-])cc2c1NC(=O)C2(O)N1CCCCCC1 (centres undefined)	10µM*	4%	-19%	-2%	1%	-1%
COc1ccc(Cl)cc1NC(=O)CC(C)c1ccccc1 (centres undefined)	nt	-114%	-20%	20%	8.9µM*	nt
Cc1ccc(-c2[nH]c3cc(C(=O)NCCCn4ccnc4)ccc3c(=O)c2O)cc1	?	-28%	?	-3%	-2%	13µM*
COc1cc(CC(=O)NCCCc2ccccc2)cc(OC)c1OC	-1%	7%	9%	-19%	-6%	-3%
Cc1nc(-c2cccc(NC(=O)c3ccc(-n4cccn4)cc3)c2)cs1	15%	nt	6%[6.58 µM]	-6%	11µM*	-13%
Cc1cc(NC(=O)c2c(C)noc2C)no1	0%	-2%	0%	4%	9%	72%
CC(C)(C)NCc1cc(Br)ccc1OCc1cccs1	29%	-12%	9%	8%[11.6 µM]	?	?
COc1ccc(NC(=O)CN2C(=O)NC3(CCCCC3C)C2=O)cc1OC (centres undefined)	-21%	nt	1%	1%	23%	?
Cc1ccc(CN2CCCN(C)CC2)c(C)c1	0%	11%	-7%	1%	-14%	-2%
CN1C(=O)/C(=C/c2ccccc2Cl)Sc2ccc(C(=O)N3CCCC3)cc21	40%	-23%	-4%	-11%	?	?
CCCC(=O)Nc1ccc(C=C(C(C)=O)C(C)=O)cc1	?	-1%	-3%	11%	17%	?
SMILES	Pf growth 96h	NS1 inh	SARS PLpro yeast	AMA1-RON2 inh	HCV inhibitor	Pf growth 48h
CCn1c(SCC(=O)Nc2ccc3c(c2)OCCO3)nnc1-c1ccccn1	2.1µM*	-16%	-2%	-16%	3%	0%
COc1ccccc1C(CNC(=O)c1cccc(NS(=O)(=O)c2ccc(C)c(F)c2)c1)N(C)C (centres undefined)	9.3µM*	nt	-1%	64%	-27%	?
Cc1ccc(N2CC(C(N)=O)CC2=O)cc1 (centres undefined)	-7%[5.75 µM]	-2%	5%	9%	10%	-3%
COc1ccc(CC(=O)Nc2nc(-c3ccncc3)cs2)cc1	13µM*	3%	-3%	-10%	?	?
CCN(CC)S(=O)(=O)c1ccc(C(=O)NCC(=O)NCc2ccc3c(c2)OCO3)cc1	nt	nt	nt	3%	nt	nt
CCOc1ccc(C(=O)OCC(=O)Nc2cccnc2Cl)cc1OCC	nt	nt	-4%	13%[11.6 µM]	?	nt
COC(=O)c1ccccc1NC(=O)NCc1ccncc1	13µM*	-1%	-1%	-9%	1%	-2%
COC(=O)C1=C(c2ccc(-c3ccccc3)c(F)c2)C[C@@H]2CC[C@H]1N2C(=O)N1CCC(C)CC1	?	nt	4%	-15%	?	?
CC1(C)Cc2c(cnn2-c2ccccc2)C(NC(=O)CCCn2cncn2)C1 (centres undefined)	12µM*	9%	0%	-17%	16%	-19%
CCCS(=O)(=O)O	nt	2%	nt	nt	nt	nt
COC(=O)c1ccc(COC(=O)c2ccc(C)c(S(=O)(=O)N3CCCCC3)c2)cc1	0%	nt	6%	-3%	-9%	?
Cc1nc2c(sc(=S)n2Cc2ccco2)c(=O)n1CC(=O)Nc1ccc(F)cc1	9%	-10%	-3%	-11%	?	?
O=c1c2c(nc3n1CCS3)c1cc(F)ccc1n2Cc1cc(=O)n2cc(Cl)ccc2n1	1.9µM*	3%	0%	-15%	-22%	?
C#CCOCCOCCOCCNc1nc(N2CCN(C(=O)CCCCCCCCCCNC(=O)[C@@H](CCSC)n3cc(CCO)nn3)CC2)nc(N2CCN(C(=O)CCCCCCCCCCNC(=O)[C@H]([C@@H](C)CC)n3cc(CCCCCN)nn3)CC2)n1	2.1µM*	nt	-4%	?	?	1.7µM*
O[Si](CCCN1CCCCC1)(c1ccc(F)cc1)C1CCCCC1 (centres undefined)	0.1µM*	-12%	-1%	-18%	?	0.093µM*
O=C(N/N=C/C(Br)=C/c1ccccc1)c1cccs1	8%	-45%	-4%	-1%	-20%	254%
COc1cc(OC)cc(C(=O)N[C@H](C(=O)Nc2nc3ccc(S(C)(=O)=O)cc3s2)C(C)C)c1	?	nt	0%	3%	5%	4.7µM*
CCN(CC)CCN(Cc1cc2ccc(C)cc2[nH]c1=O)C(=S)Nc1ccccc1C(=O)OC	47%	-2%	1%	-6%	?	13µM*
